Values joined by “and” are separate entries in the source; they are usually repeats but may differ in a detail not shown here. Equal entries are not always repeated. About 83,000 compounds went through this panel and 20% of them were active in at least one assay; those are over-represented in the sample as a whole.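 Assay: single dose, 48 h. Readout: percent growth (0 = no net growth; negative = cell death). Active: <10.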 Some compounds were tested as several samples or in several runs, with calls that do not always agree. Active and inactive are the calls of the source.
tested on: MDA-MB-468 breast; assay: NCI-60 one-dose screen, 48 h (100 = growth as untreated, 0 = no growth, -100 = all killed); details: 10 µM unless noted

| SMILES | growth |
| --- | --- |
| O=C(CN1C(=O)/C(=C/c2ccco2)SC1=S)NCCc1c[nH]c2ccc(F)cc12 | 105% (inactive) |
| Nc1[nH]n2cc(-c3ccc(F)cc3)nc2c1N=Nc1ccc(S(N)(=O)=O)cc1 | 83.4% (inactive) |
| CCOC(=O)C/C(C)=N\NC(=O)c1ccncc1 | 110% (inactive) |
| COC(=O)/C(CCC=C(C)C)=C1\[C@@H](OC(C)=O)C[C@@]2(C)[C@H]1C[C@@H](O)[C@H]1[C@@]3(C)CC[C@H](NCCN)[C@@H](C)[C@@H]3CC[C@@]12C | 58.6% (inactive) |
| O=S(=O)(NCCCNc1nccc(-c2[nH]c(-c3ccccc3)nc2-c2ccc(F)c(O)c2)n1)c1cccc2ccccc12 | 48.8% (inactive) |
| NC1(N)C=CC2=C(C=C1)C1(N)C3=C(C=CC(N)(N)C=C3)N2C2(N)C3=C(C=CC(N)(N)C=C3)N1C1=C2C=CC(N)(N)C=C1 | 72.3% (inactive) |
| C[C@H](C(=O)Nc1ccc(S(N)(=O)=O)cc1)S(=O)(=O)c1ccccc1 | 102% (inactive) |
| CCN(CC)CCNc1ccc(C)c2sc3cc(Cl)ccc3c(=O)c12 | 14.4% (inactive) |
| O=C1c2cc(Cl)ccc2S(=O)(=O)c2c(NCCCNCCO)nc3ccccc3c21 | -14.1% (active) |
| Nc1ccccc1Nc1ccccc1 | 120% (inactive) and 118% (inactive) |
| COc1ccc(/C=C2\COc3ccc(-c4ccccc4)cc3C2=O)cc1O | 14.6% (inactive) |
| O=C(c1cccc(F)c1)n1ccc2cc(NC(=S)Nc3cccnc3)ccc21 | 91.9% (inactive) |
| CCCCCCCCCCCCCCCCCC(=O)Nc1ccc(O)cc1 | 103% (inactive) |
| OC1CCC(Oc2cccc3cnc(Nc4ccc5nc[nH]c5c4)nc23)CC1 (stereo not given) | -42.4% (active) and 69.7% (inactive) |
| COc1ccc(/C=N/NC2=NC3C(S2)N(C)C(=O)N3C)cc1 (stereo not given) | -8.86% (active) |
| COc1cnc2c(c1)C(=O)c1c-2n(CCCN2CCN(C)CC2)c(=O)c2cc([N+](=O)[O-])ccc12 | -57.9% (active) |
| O=c1c2cc(F)ccc2oc2c(NCCNCCO)nc3ccccc3c12 | -14.5% (active) |
| COc1ccc(C(=O)c2sc3nc4c(c(C(F)(F)F)c3c2N)CN(C(C)=O)CC4)cc1OC | 83.7% (inactive) |
| COc1cc(/C=C/C(=O)c2ccc(Nc3nc(NCCO)nc(N4CCOCC4)n3)cc2)cc(OC)c1OC | 2.9% (active) |
| O=C1N(Cc2ccccc2Cl)c2ccccc2C12NN=C(c1cccc(Cl)c1)S2 (stereo not given) | -29.6% (active) |
| COc1ccc(-c2cn(Cc3ccc4c(Br)cc(Br)c(O)c4n3)nn2)cc1 | 72.2% (inactive) |
| Cc1ccc(-c2nc(-c3cn(C)c4ncccc34)cs2)cc1 | -50.2% [100 µM] (active) |
| c1coc(-c2c3ccc(=[N+]4CCCCC4)cc-3oc3cc(N4CCCCC4)ccc23)c1 | -88.6% (active) |
| CC(=O)OC[C@H]1O[C@H](OC(C)=O)[C@H](NC(=O)/C=C/CCl)[C@@H](OC(C)=O)[C@@H]1OC(C)=O | 75.3% (inactive) |
| Cc1ccc2c(-c3nnc(N)s3)cc(=O)oc2c1C | 95.6% (inactive) |
